# Inconclusive results are not listed. Calls of active or inactive are those of the source. Rule as the data show it, unless noted: active = inhibition above about 80%; inactive = the rest.
# Columns and labels:
# [1] = growth inhibition of DIPG glioma cells, dose response, cell-based, SU-DIPG-XIII, MIPE5.0, CellTiter-Glo, qHTS (AID 1347064; cut-off not given, nearly all actives have AC50 up to about 23 µM;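 also: cells exposed to compound for 48 hours before the viability read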); conditions: SU-DIPG-XIII viability, CellTiter-Glo ATP luminescence
# [2] = SU-DIPG-XXV glioma cell viability, MIPE5.0 library, qHTS (AID 1347068; cut-off not given, nearly all actives have IC50 up to about 30 µM)
# [3] = LFS_MB_P medulloblastoma growth inhibition, cell-based, chromothripsis tumors, cisplatin or BGB combos (AID 1671449); conditions: LFS_MB_P medulloblastoma cells;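 also: cells exposed for 96 hours; 0% = vehicle DMSO and 100% = killing by high DMSO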
# [4] = HDN33 neuroblastoma growth inhibition, cell-based, chromothripsis tumors, cisplatin or BGB combos (AID 1671450); conditions: HDN33 neuroblastoma cells, stronger effect = higher value;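 also: cells exposed to compound for four days; 0% = vehicle DMSO and 100% = cell killing by high DMSO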
# [5] = ICB984 medulloblastoma cell growth inhibition, synergistic combos for chromothripsis tumors, cisplatin or BGB combos (AID 1671451; call rule not given here;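 also: cells exposed for 96 hours before readout; 0% = vehicle DMSO and 100% = killing by high DMSO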); conditions: ICB984 medulloblastoma cells, drug combinations, stronger effect = higher value
# [6] = LFS_MB_1R medulloblastoma cell growth inhibition, synergistic combos for chromothripsis tumors, cisplatin or BGB combos (AID 1671452); conditions: LFS_MB_1R medulloblastoma cells, stronger effect = higher value;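 also: cells exposed for 96 hours before readout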
# [7] = HTB85 osteosarcoma cell growth inhibition, synergistic combos for chromothripsis tumors, BGB or cisplatin IC20 combos (AID 1671453); conditions: HTB85 osteosarcoma cells, drug combinations, stronger effect = higher value;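 also: cells exposed for 96 hours before readout; 0% = vehicle DMSO and 100% = high DMSO killing control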
# [8] = CRL2098 osteosarcoma cell growth inhibition, synergistic combos for chromothripsis tumors, BGB or cisplatin IC20 combos (AID 1671454); conditions: CRL2098 osteosarcoma cells, drug combinations, stronger effect = higher value;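 also: cells exposed for 96 h before readout; 0% = vehicle DMSO and 100% = killing by high DMSO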
# [9] = HD-MB03 medulloblastoma cell growth inhibition, synergistic combos for chromothripsis tumors, BGB or cisplatin IC20 combos (AID 1671455; in the data active = inhibition above about 83%;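 also: 0% = vehicle DMSO and 100% = high DMSO as cytotoxic control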); conditions: HD-MB03 medulloblastoma cells, stronger effect = higher value
# [10] = UWB1.289 ovarian carcinoma cell growth inhibition, synergistic combos for chromothripsis tumors, BGB or cisplatin combos (AID 1671456); conditions: UWB1.289 ovarian carcinoma cells, stronger effect = higher value;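 also: cells exposed to compound for four days; 0% = vehicle DMSO and 100% = killing by high DMSO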
# [11] = LFS_MB_2R medulloblastoma cell growth inhibition, synergistic combos for chromothripsis tumors, cisplatin combos (AID 1671457); conditions: LFS_MB_2R medulloblastoma cells, stronger effect = higher value;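 also: cells exposed to compound for four days before readout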
# [12] = MDA-MB-436 breast carcinoma cell growth inhibition, synergistic combos for chromothripsis tumors, BGB or cisplatin combos (AID 1671458; call rule not given here;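 also: cells exposed for 96 hours; 0% = vehicle DMSO and 100% = killing by high DMSO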); conditions: MDA-MB-436 breast carcinoma growth inhibition, drug combinations, stronger effect = higher value
# [13] = UWB1.289_BRCA1 ovarian cancer growth, cell-based, BGB or cisplatin combinations (AID 1671459); conditions: UWB1.289 BRCA1 ovarian carcinoma, drug combinations, stronger effect = higher value
# [14] = human astrocyte viability loss, single and combined drugs, cytotoxicity control for chromothriptic childhood tumor combination screen, cell-based, BGB or cisplatin IC20 combos (AID 1671460); conditions: Human astrocytes, drug combinations, stronger effect = higher value;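 also: cells exposed to compounds for 96 hours before viability readout; 0% = vehicle and 100% = killing control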
# [15] = growth inhibition of BT084 medulloblastoma cells, cell-based, ICGC_MB145, cisplatin and BGB IC40 combos (AID 1671461); conditions: drug combinations, stronger effect = higher value;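 also: cells exposed to drugs for 96 hours; 0% = vehicle DMSO and 100% = high DMSO full killing control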
# [16] = growth inhibition of RCMB18 medulloblastoma cells, cell-based, cisplatin and BGB IC40 combos (AID 1671462); conditions: stronger effect = higher value;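 also: cells exposed to compound for four days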
# [17] = growth inhibition of CRL1545 osteosarcoma cells, cell-based, cisplatin and BGB IC20 combos (AID 1671464); conditions: stronger effect = higher value;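 also: cells exposed to compound for 96 hours before readout; 0% = vehicle DMSO and 100% = high DMSO killing control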
# [18] = measured here: combination with BGB IC40, at 0.05 µM
# [19] = measured here: with BGB IC20 combination, at 0.5 µM
# [20] = measured here: with cisplatin IC20 combination, at 0.5 µM
# [21] = measured here: combination with cisplatin, at 0.5 µM
# [22] = measured here: combination with cisplatin, at 5 µM
structure (smiles),measurement,setting,value
O=c1[nH]c([C@@H]2CCCN2)nc2c1oc1ccc(Cl)cc12,AC50,[1],20.9 µM (active)
same,outcome,[2],inactive
same,inhibition,"[3]; at 0.5 µM, stronger effect = higher value",-0.05% (inactive)
same,inhibition,"[3]; measured here: combination with BGB IC20, at 0.005 µM",-31.4%
same,inhibition,"[3]; measured here: combination with BGB IC40, at 0.005 µM",94.4%
same,inhibition,[3]; [18],-14%
same,inhibition,"[3]; measured here: combination with cisplatin, at 0.5 µM, stronger effect = higher value",64.5%
same,inhibition,"[3]; measured here: combination with cisplatin, at 5 µM, stronger effect = higher value",-16.4%
same,inhibition,"[4]; BGB combo, at 5 µM",1.11%
same,inhibition,[4]; at 0.5 µM,-21.3% (inactive)
same,inhibition,"[4]; cisplatin combo, at 5 µM",-6.62%
same,inhibition,[4]; [19],-15.4%
same,inhibition,[4]; [20],-18.8%
same,inhibition,"[4]; single agent, at 5 µM",3.38%
same,inhibition,"[5]; BGB IC20 combo, at 0.005 µM",-39.5%
same,inhibition,"[5]; BGB IC40 combo, at 0.005 µM",-26.9%
same,inhibition,"[5]; BGB IC40 combo, at 0.05 µM",-16.5%
same,inhibition,[5]; at 0.5 µM,-16.4% (inactive)
same,inhibition,"[5]; cisplatin combo, at 0.05 µM",-22.5%
same,inhibition,"[5]; cisplatin combo, at 0.5 µM",-15.6%
same,inhibition,"[5]; cisplatin combo, at 5 µM",4.34%
same,inhibition,"[5]; measured here: 5 uM single agent, at 5 µM",-19.5%
same,inhibition,[6]; at 0.5 µM,-31% (inactive)
same,inhibition,[6]; [18],-29.1%
same,inhibition,[6]; [21],-68.3%
same,inhibition,[6]; [22],-10.2%
same,inhibition,[7]; at 0.5 µM,-12.9% (inactive)
same,inhibition,"[7]; measured here: with BGB IC20, at 0.5 µM",-9.31%
same,inhibition,"[7]; measured here: with BGB IC20, at 5 µM",-19.7%
same,inhibition,"[7]; measured here: with cisplatin IC20, at 0.5 µM",-5.61%
same,inhibition,"[7]; measured here: with cisplatin IC20, at 5 µM",-2.34%
same,inhibition,"[7]; single agent, at 5 µM",-2.45%
same,inhibition,[8]; at 0.5 µM,-86.2% (inactive)
same,inhibition,"[8]; measured here: combination with BGB at IC20, at 0.5 µM",-77.4%
same,inhibition,"[8]; measured here: combination with cisplatin at IC20, at 0.5 µM",-117%
same,inhibition,[9]; at 0.5 µM,-12.2% (inactive)
same,inhibition,"[9]; measured here: combo with BGB at IC20, at 0.5 µM",-2.56%
same,inhibition,"[9]; measured here: combo with cisplatin at IC20, at 0.5 µM",-27.5%
same,inhibition,[10]; at 0.5 µM,-17.8% (inactive)
same,inhibition,"[10]; measured here: inhibition with BGB combination, at 0.05 µM",-12.3%
same,inhibition,"[10]; measured here: inhibition with cisplatin combination, at 0.05 µM",-25.4%
same,inhibition,[11]; at 0.5 µM,-16% (inactive)
same,inhibition,[11]; [21],-22.2%
same,inhibition,[11]; [22],-24.3%
same,inhibition,[12]; at 0.5 µM,-35% (inactive)
same,inhibition,"[12]; measured here: BGB combination, at 0.5 µM",-39.6%
same,inhibition,"[12]; measured here: BGB combination, at 5 µM",-62.1%
same,inhibition,"[12]; measured here: cisplatin combination, at 0.5 µM",-52.2%
same,inhibition,"[12]; measured here: cisplatin combination, at 5 µM",-71.9%
same,inhibition,"[13]; BGB combination, concentration series, at 5 µM",-4.02%
same,inhibition,[13]; at 0.5 µM,-15.4% (inactive)
same,inhibition,"[13]; cisplatin combination, concentration series, at 5 µM",-5.14%
same,inhibition,[14]; at 0.5 µM,1.64% (inactive)
same,inhibition,"[14]; measured here: combo with BGB IC20, at 0.5 µM",11.1%
same,inhibition,"[14]; measured here: combo with cisplatin IC20, at 0.5 µM",-0.305%
same,inhibition,[15]; at 0.5 µM,18.2% (inactive)
same,inhibition,"[15]; cisplatin combination, at 0.5 µM",0.765%
same,inhibition,"[15]; cisplatin combination, at 5 µM",-129%
same,inhibition,"[15]; measured here: BGB IC40 combination 0.05 uM, at 0.05 µM",-10.1%
same,inhibition,"[15]; single agent, at 5 µM",7.55%
same,inhibition,[16]; at 0.5 µM,-15.8% (inactive)
same,inhibition,"[16]; cisplatin combo, at 5 µM",-8.27%
same,inhibition,"[16]; measured here: BGB IC40 combination, at 0.05 µM",3.23%
same,inhibition,[16]; [21],-15.3%
same,inhibition,"[16]; single agent, at 5 µM",-12.8%
same,inhibition,[17]; at 0.5 µM,-44.6% (inactive)
same,inhibition,[17]; [19],-65.7%
same,inhibition,[17]; [20],-36.2%
same,inhibition,"[17]; single agent, at 0.05 µM",-56%
same,inhibition,"[17]; single agent, at 5 µM",-51.5%

# Source: PubChem BioAssay
